From the supplement of paper PMC6555819

Each sequence was assayed on FXR:RXRa (NR concentration 270 nM, RXRa partner concentration 90 nM) (assay: PBM binding z-score (relative to random genomic background probes); higher = stronger binding; sequences stand for … in GC…GCGATTGACAGCGTAGAATGAAGG).
Summary of the method: (§1)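 Custom Agilent 4×180K protein-binding microarrays carried double-stranded probes. Their 34-nt variable regions held direct-repeat seeds, single-nucleotide variants, half-site ablations and random human genomic background sequences. Arrays were incubated 1 h with ligand-free nuclear receptor dimers in PBS pH 7.4, 2% milk, 0.02% Triton X-100, 1 mM DTT, 0.2 mg/mL BSA and 0.4 mg/ml salmon testes DNA. Antibodies against each partner (one per run) detected binding, and scanned fluorescence was regression-normalized. Binding z-scores use random background probes as reference.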
With CCAACTAGGTCAGAACAGGACAGTGAAGGATGAT the PBM binding z-score was 1.3.
CATACAGGGTCAGCTAGGCCAGAGAAGGGACGGC showed a PBM binding z-score of 4.68.
In the case of TGAATGACGTTATAAGATCAGGGAACGTTGCAAA, the PBM binding z-score was -0.0798.
ATCTCTCGGTAACCAAGTTCAGTGAATGCCGAAC was tested, and the PBM binding z-score was 0.00199.
CCTAGCAGGCCAATCTGGGTCACCCAAGGCTTGA showed a PBM binding z-score of 0.68.
In the case of GCTTGTCGATCAAGGTTAAGAAAGACTAAGCTAA, the PBM binding z-score was 0.467.
In the case of ATATGTAGGTTAAGGGTCACTCAGGTTGGTTCGC, the PBM binding z-score was 4.78.
With GCTGCTAGGTTAGGTTGGTCAGCTAACGGGTACG the PBM binding z-score was -0.39.
In the case of ATCGAAAGGTCGACGAGGTGAGTGTACACCGTTT, the PBM binding z-score was 4.72.
CAAACTAGGTCACGAAAGGTCAAGGTCGAATGAC showed a PBM binding z-score of 7.28.
TAGCCTAGGTCAGATGGGGCCAGTATACGCTATA showed a PBM binding z-score of 2.75.
ATCGCAAGGTCGTGAGGTGAGTATACAGAAAGGC was tested, and the PBM binding z-score was 2.59.
Sequence TAGCATAGGTCATGGGCCAGTATACCACGCGAAC has a PBM binding z-score of 6.75.
In the case of TCTGCTAGGTCAGCTGGTCAGCTAACGAGCTGCC, the PBM binding z-score was 1.35.
GCTGTTAGGTCAGGTTGGTCAGCTAACGGGTACG gave a PBM binding z-score of 1.95.
In the case of TCGGCTAGGTCAGTTGGTCAGCTAACGAGCTGCC, the PBM binding z-score was 1.1.
With CCCATTAGTTGACCATAAGGGCAACCGAAGCTCG the PBM binding z-score was 1.1.
TAGCTTAGGTCATTGGGCCAGTATAGTACGCATC gave a PBM binding z-score of 4.59.
CCTTACGGGGCACTGACAGGTTATAGCATTTGGA was tested, and the PBM binding z-score was -0.345.
In the case of TCGAGTAGGTTACCGATGGGGCATTCAGCTTTCT, the PBM binding z-score was 0.211.
TCTATTAGTTGATTAGGGCATCCGAAACAGCGGA showed a PBM binding z-score of 0.685.
With TCTGCTAGGTCGGTTGGTCAGCTAACGAGCTGCC the PBM binding z-score was -1.29.
In the case of CGAACTAGGTCAGAACATGACAGTGAAGGATGAT, the PBM binding z-score was 0.703.
Work on TTACCAAGGTGAGCCGAGGTCGTTGATCCAACTC yielded a PBM binding z-score of 2.53.
CAAACTAGGTCACCGGAAGGTCAACGTCCGCATG showed a PBM binding z-score of 6.21.
For CCTACTGGGCCACGAAAAGTCATTGATTCAGTGA, the PBM binding z-score was -0.198.
AATACAGGGTCATCGTAGACCAGAGTACGCACAG gave a PBM binding z-score of 7.48.
In the case of CCTTACGGGTCACTCCAGGCTATAGCATCGGAGT, the PBM binding z-score was 4.45.
In the case of CCACACAGGTGAAAGGTAACTCAGTCTGGTACGC, the PBM binding z-score was 1.02.
For TCCGACAGGTGAAGGTAACTCAGGTACGCAGTCG, the PBM binding z-score was 0.658.
ATCGATAGGTCGACGAGGTGAGTATACACCGTTT showed a PBM binding z-score of 0.682.
Sequence TAGCCTAGGTCATGCAGGCCAGTATAGTGTCGGC has a PBM binding z-score of 3.92.
CGTCCAACGTCAGAGAGGTCAGTGAATGCCGAGT gave a PBM binding z-score of 1.61.
For CCCTACGGGTCACTGACAGGTTATAGCATTTGGA, the PBM binding z-score was 5.12.
In the case of AGAATGAGGTTACCAAACATCAGGGAAACGCTTG, the PBM binding z-score was 2.02.
In the case of CCTACTGGGCCATTCAGAGGTGATTGATCATATG, the PBM binding z-score was -0.00465.
CCTACCAGGCCAGGGTCACTCAAGCATTTCGCTT was tested, and the PBM binding z-score was 2.09.
CGAACTAGGTCATCCAGGACAATGAATACATTGA gave a PBM binding z-score of 4.61.
Sequence ACTAGTTGGTGAGCTGAGGTCACACACAATTCGG has a PBM binding z-score of 2.78.
In the case of CGTCCAAGCTCAAAGGTCAGTGAAGAGATGACGG, the PBM binding z-score was 3.

The sequences below were run on LXRa:RXRa (NR concentration 270 nM, RXRa partner concentration 90 nM) in the same assay as above.
Summary of the method: as §1
Work on CCAACTAGGTCAGAACAGGACAGTGAAGGATGAT yielded a PBM binding z-score of 1.41.
Work on CATACAGGGTCAGCTAGGCCAGAGAAGGGACGGC yielded a PBM binding z-score of 2.97.
TGAATGACGTTATAAGATCAGGGAACGTTGCAAA gave a PBM binding z-score of -0.0437.
In the case of ATCTCTCGGTAACCAAGTTCAGTGAATGCCGAAC, the PBM binding z-score was 0.567.
CCTAGCAGGCCAATCTGGGTCACCCAAGGCTTGA showed a PBM binding z-score of 1.16.
For GCTTGTCGATCAAGGTTAAGAAAGACTAAGCTAA, the PBM binding z-score was 0.896.
In the case of ATATGTAGGTTAAGGGTCACTCAGGTTGGTTCGC, the PBM binding z-score was 4.46.
GCTGCTAGGTTAGGTTGGTCAGCTAACGGGTACG was tested, and the PBM binding z-score was -0.356.
ATCGAAAGGTCGACGAGGTGAGTGTACACCGTTT showed a PBM binding z-score of 3.35.
Work on CAAACTAGGTCACGAAAGGTCAAGGTCGAATGAC yielded a PBM binding z-score of 7.82.
TAGCCTAGGTCAGATGGGGCCAGTATACGCTATA was tested, and the PBM binding z-score was 1.56.
ATCGCAAGGTCGTGAGGTGAGTATACAGAAAGGC gave a PBM binding z-score of 1.9.
With TAGCATAGGTCATGGGCCAGTATACCACGCGAAC the PBM binding z-score was 5.37.
TCTGCTAGGTCAGCTGGTCAGCTAACGAGCTGCC gave a PBM binding z-score of 0.826.
In the case of GCTGTTAGGTCAGGTTGGTCAGCTAACGGGTACG, the PBM binding z-score was 1.14.
In the case of TCGGCTAGGTCAGTTGGTCAGCTAACGAGCTGCC, the PBM binding z-score was 0.58.
With CCCATTAGTTGACCATAAGGGCAACCGAAGCTCG the PBM binding z-score was 0.851.
With TAGCTTAGGTCATTGGGCCAGTATAGTACGCATC the PBM binding z-score was 4.02.
With CCTTACGGGGCACTGACAGGTTATAGCATTTGGA the PBM binding z-score was 0.0473.
For TCGAGTAGGTTACCGATGGGGCATTCAGCTTTCT, the PBM binding z-score was 0.803.
Work on TCTATTAGTTGATTAGGGCATCCGAAACAGCGGA yielded a PBM binding z-score of 0.731.
Sequence TCTGCTAGGTCGGTTGGTCAGCTAACGAGCTGCC has a PBM binding z-score of -0.709.
CGAACTAGGTCAGAACATGACAGTGAAGGATGAT was tested, and the PBM binding z-score was 0.762.
TTACCAAGGTGAGCCGAGGTCGTTGATCCAACTC showed a PBM binding z-score of 1.33.
CAAACTAGGTCACCGGAAGGTCAACGTCCGCATG showed a PBM binding z-score of 6.05.
With CCTACTGGGCCACGAAAAGTCATTGATTCAGTGA the PBM binding z-score was -0.0823.
Work on AATACAGGGTCATCGTAGACCAGAGTACGCACAG yielded a PBM binding z-score of 5.86.
CCTTACGGGTCACTCCAGGCTATAGCATCGGAGT was tested, and the PBM binding z-score was 5.59.
Sequence CCACACAGGTGAAAGGTAACTCAGTCTGGTACGC has a PBM binding z-score of 1.03.
Work on TCCGACAGGTGAAGGTAACTCAGGTACGCAGTCG yielded a PBM binding z-score of 1.48.
ATCGATAGGTCGACGAGGTGAGTATACACCGTTT gave a PBM binding z-score of 0.624.
TAGCCTAGGTCATGCAGGCCAGTATAGTGTCGGC showed a PBM binding z-score of 2.91.
CGTCCAACGTCAGAGAGGTCAGTGAATGCCGAGT was tested, and the PBM binding z-score was 1.76.
With CCCTACGGGTCACTGACAGGTTATAGCATTTGGA the PBM binding z-score was 4.24.
With AGAATGAGGTTACCAAACATCAGGGAAACGCTTG the PBM binding z-score was 2.
CCTACTGGGCCATTCAGAGGTGATTGATCATATG showed a PBM binding z-score of 0.0536.
CCTACCAGGCCAGGGTCACTCAAGCATTTCGCTT gave a PBM binding z-score of 1.56.
CGAACTAGGTCATCCAGGACAATGAATACATTGA was tested, and the PBM binding z-score was 2.74.
ACTAGTTGGTGAGCTGAGGTCACACACAATTCGG gave a PBM binding z-score of 2.49.
For CGTCCAAGCTCAAAGGTCAGTGAAGAGATGACGG, the PBM binding z-score was 2.95.
